A selection: hits, their analogues and other compounds. The true share with any hit is near 2.9%.
CRFBP-R2 agonist: CRF-BP/CRF-R2 complex agonism. activation, % at 13.2 µM. 350,000 compounds, 0.46% hits. HEK293 CRF-R2/CRF-BP, calcium dye fluorescence (FLIPR); percent of saturating CRF peptide response;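 active = activation of at least 50%, plus an integration ratio under a set limit after plate pattern correction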
MEKK2 WT-MEK5: raises or lowers MEK5 binding to wildtype human MEKK2 PB1 domain; 290,000 compounds, 1.1% hits; binding response (% of control), % at 10 µM; bead flow cytometry, Alexa488-MEK5 binding to MEKK2 WT; actives lie on both sides; in the data active = binding response below about 67% or above about 130%
ABCB6 inh MLPCN: blocks the human ABCB6 transporter | Q9NP58 | K562-ABCB6 porphyrin accumulation, flow cytometry, 1 h; hits give low values | fluorescence ratio to DMSO, % at 10 µM | 360,000 compounds, 0.19% hits | AID 602162;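 active = fluorescence ratio to DMSO below 75%, the collection mean minus 3 SD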;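 note: signal is porphyrin accumulated inside mitochondria; lower ratio means ABCB6 inhibition with less porphyrin fluorescence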
MEKK2mut PB1 HTS: signal of MEK5 binding to mutant human MEKK2 PB1 domain; bead flow cytometry, Alexa488-MEK5 binding to MEKK2 mutant; percent response, % at 10 µM; 290,000 compounds, 0.35% hits; in the data active = percent response above about 24%, passing the limit was not always enough
MEKK3 PB1 HTS: raises or lowers MEK5 binding to the human MEKK3 PB1 domain; bead-based flow cytometry, Alexa488-MEK5 binding to MEKK3; actives lie on both sides; 0 = blocked by unlabeled MEK5, 100 = vehicle; binding response (% of control), % at 10 µM; 290,000 compounds, 1.4% hits; AID 1529;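 active = binding response more than 3 SD above or below the average of its plate-row segment, actives on both sides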;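 note: Alexa488 bead fluorescence after subtracting the streptavidin-only scavenger bead signal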
Target sequence (Q99759 whole entry, looked up, the tested form may be a part): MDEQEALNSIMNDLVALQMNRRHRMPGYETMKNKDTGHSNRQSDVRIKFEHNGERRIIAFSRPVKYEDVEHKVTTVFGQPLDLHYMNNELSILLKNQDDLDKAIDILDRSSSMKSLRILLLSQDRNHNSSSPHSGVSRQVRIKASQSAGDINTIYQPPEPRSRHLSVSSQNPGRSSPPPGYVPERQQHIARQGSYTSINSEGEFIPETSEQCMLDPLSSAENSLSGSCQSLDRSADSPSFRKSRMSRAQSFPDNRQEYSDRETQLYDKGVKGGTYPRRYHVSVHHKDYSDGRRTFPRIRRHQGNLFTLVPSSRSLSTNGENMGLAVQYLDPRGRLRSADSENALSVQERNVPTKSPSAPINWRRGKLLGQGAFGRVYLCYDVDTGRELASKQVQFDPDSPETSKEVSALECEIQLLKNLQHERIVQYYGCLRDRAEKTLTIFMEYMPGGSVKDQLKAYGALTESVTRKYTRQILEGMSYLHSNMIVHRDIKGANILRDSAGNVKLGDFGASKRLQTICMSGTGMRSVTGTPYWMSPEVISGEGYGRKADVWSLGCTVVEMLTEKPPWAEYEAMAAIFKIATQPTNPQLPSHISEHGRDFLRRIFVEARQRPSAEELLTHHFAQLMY
CRFBP-R2 block: antagonists of CRF-binding protein/CRF-R2 receptor complex. AID 588475. HEK293 CRF-R2/CRF-BP, CRF-induced calcium fluorescence. 350,000 compounds, 0.59% hits. inhibition, % at 11.8 µM;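 active = inhibition of the ligand-induced calcium signal above about 50% at the single tested concentration, limit read from the data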
MEKK2wt confirm: raises or lowers MEK5 binding to wildtype human MEKK2, retest; 5,900 compounds, 2.4% hits; bead flow cytometry, Alexa488-MEK5 binding to MEKK2 WT; actives lie on both sides; binding response (% of control), % at 10 µM; shares compounds with MEKK3 PB1 HTS; in the data active = binding response below about 16% or above about 210%; inactive = in between
MEKK2mut confirm: signal of MEK5 binding to mutant human MEKK2, retest; shares compounds with MEKK3 PB1 HTS; bead flow cytometry, Alexa488-MEK5 binding to MEKK2 mutant; percent response, % at 10 µM; 5,900 compounds, 2% hits; AID 1893; in the data active = percent response mostly above about 71%, no sharp cut-off; inactive = mostly below about 38%;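 note: higher means compound restores mutant binding toward wildtype level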
MEKK3 confirm: MEKK3-MEK5 PB1 inhibition, single concentration confirmation; shares compounds with MEKK3 PB1 HTS; bead flow cytometry, Alexa488-MEK5 binding to MEKK3; hits give low values; binding response (% of control), % at 10 µM; 5,900 compounds, 1.8% hits; AID 1894;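 active = binding response below 72% of control, or above a set upper limit, though filed actives all read lower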;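 note: lower values mean stronger disruption of MEK5 binding to MEKK3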
Hits are given with their value; i = inactive; nt = not tested or not shown; ! = a repeat was not active; [ ] = another dose, or the depositor's remark.

SMILES	CRFBP-R2 agonist	MEKK2 WT-MEK5	ABCB6 inh MLPCN	MEKK2mut PB1 HTS	MEKK3 PB1 HTS	CRFBP-R2 block	MEKK2wt confirm	MEKK2mut confirm	MEKK3 confirm
CN(C)CCCNC(=O)C(=O)NCC(c1cccs1)S(=O)(=O)c1ccc(F)cc1 (stereo not given)	i	nt	i	nt	nt	i	nt	nt	nt
Nc1c(N(CCO)C(=O)COc2ccc(Cl)cc2)c(=O)[nH]c(=O)n1Cc1ccccc1	i	i	i	i	131.0	i	i	i	i
O=C(N/N=C/c1c[nH]c2ccccc12)c1cc(-c2ccc3ccccc3c2)n[nH]1	i	138.0	i	i	i	i	i	i	i
Nc1nc(NCCc2ccccc2)nc(NCCO)c1[N+](=O)[O-]	i	i	i	i	i	i	nt	nt	nt
Cc1cc(C)cc(N(CC(=O)Nc2ccccc2-c2ccccc2)S(=O)(=O)c2ccccc2)c1	i	i	i	i	134.0	i	i	i	i
COC(=O)c1cc(OC)c(OC)cc1NC(=O)CN1CCCCC1	i	-4.0[inhibitor]	i	i	-1.0[inhibitor]	i	i	i	i
COc1ccc2c(c1)nc(CN1CCN(CCO)CC1)n2C	i	i	i	32.0	i	i	i	i	i
CCCCOc1ccc(C2/C(=C(/O)c3ccc4c(c3)CC(C)O4)C(=O)C(=O)N2CCCN2CCOCC2)cc1OC (stereo not given)	i	i	i	i	i	i	nt	nt	nt
O=C(CSc1ccc(-c2ccco2)nn1)c1ccc(F)cc1	i	i	i	i	128.0	i	i	i	i
CN(N=Nc1cccc([N+](=O)[O-])c1)c1ccccc1	i	i	i	i	i	i	nt	nt	nt
CCOC(=O)CN1C(=O)NC2(CCCc3ccccc32)C1=O (stereo not given)	i	i	i	i	i	i	nt	nt	nt
COc1nc(-c2ccccc2)ccc1-c1noc(COc2ccccc2)n1	i	i	i	i	132.0	i	i	i	i
COc1ccc(OC)c(CNn2c(-c3cccc(C)c3)nc3ccccc3c2=O)c1	i	0.0[inhibitor]	i	i	1.0[inhibitor]	i	i	i	i
O=C1NNC(c2ccccc2)=N/C1=C\c1ccco1	i	44[inhibitor]	i	i	i	i	i	i	i
CCN(CC)CCOC(=O)c1ccc(NC(=O)c2cn(-c3ccccc3)nc2-c2cccs2)cc1	i	153.0	i	i	i	i	250.0	92.0	i
CCN1/C(=C/c2ccc3ccccc3[n+]2CC)C=Cc2ccccc21	i	i	i	i	i	i	nt	nt	nt
O=C1CCc2cc(S(=O)(=O)Nc3ccccc3)ccc2N1	i	nt	i	nt	nt	i	nt	nt	nt
O=C1CC(c2ccccc2)CN1C(=O)c1cccnc1 (stereo not given)	i	i	i	i	141	i	i	i	i
COc1ccc(C(=O)/C=C/Nc2ccc([N+](=O)[O-])cc2)cc1	i	i	i	i	70.0[inhibitor]	i	i	i	i
COCCN(C(=O)CC1C(=O)NCCN1CC(c1ccccc1)c1ccccc1)C(C)C (stereo not given)	i	i	i	i	i	i	nt	nt	nt
Cc1ccc2nc(N(CCCN(C)C)C(=O)CN3C(=O)c4ccccc4C3=O)sc2c1	i	i	i	i	i	i	nt	nt	nt
CCCCN(C(=O)CCNC(=O)NC12CC3CC(CC(C3)C1)C2)c1c(N)n(CCC)c(=O)[nH]c1=O	i	nt	i	nt	nt	i	nt	nt	nt
Cc1cc(C)cc(Oc2ccc(NC(=O)C3CC=CCC3C(=O)O)cc2)c1 (stereo not given)	i	i	i	i	75.0[inhibitor]	i	i	i	i
O=C(Nc1ccc(-c2nc3ccccc3[nH]2)cc1)c1ccc2c(c1)OCO2	i	i	i	i	81.0[inhibitor]	i	i	i	i
Cc1ccc2c(c1)nnn2C1CCN(CC(=O)c2ccc(Cl)cc2)CC1	i	i	i	i	129	i	i	i	i
SMILES	CRFBP-R2 agonist	MEKK2 WT-MEK5	ABCB6 inh MLPCN	MEKK2mut PB1 HTS	MEKK3 PB1 HTS	CRFBP-R2 block	MEKK2wt confirm	MEKK2mut confirm	MEKK3 confirm
COc1ccc(-c2cc(=O)c3c(OC)c(OC)c(OC)c(OC)c3o2)cc1OC	i	i	i	i	68.0![inhibitor]	i	i	i	i
COCc1cc(C)nc2sc(C(=O)Nc3ccccc3OC)c(N)c12	i	i	i	i	i	i	nt	nt	nt
COc1ccc2c(c1)nc(SCC(C)O)n2C (stereo not given)	i	i	i	i	132.0	i	i	i	i
CCOc1cc(CNC2CCCC2)cc(Cl)c1OCc1ccc(F)cc1	i	144.0	i	i	i	i	i	i	i
O=C(Cc1c[nH]c2ccccc12)NCc1cccs1	i	i	i	i	136	i	i	i	i
CCC(Sc1nc2ccncc2[nH]1)C(=O)Nc1ccc(C)c(Cl)c1 (stereo not given)	i	i	i	i	i	i	nt	nt	nt
Cc1c(NS(=O)(=O)c2ccc(NC(=O)CCC(=O)O)cc2)c(=O)n(-c2ccccc2)n1C	i	i	i	i	i	i	nt	nt	nt
CC(C(=O)Nc1cc([N+](=O)[O-])ccc1Cl)N1CCN(c2ccccc2O)CC1 (stereo not given)	i	i	i	i	132.0	i	i	i	i

High-throughput results (PubChem)
